Assays:
Assay in all cases: log2 ratio of Biotin-Ahx-Ub-VS probe labelling (fragment/DMSO); higher = less target engagement (more negative = stronger competition), active = hit call of the paper (q ≤ 0.05, log2 ratio ≤ -1)
Conditions in all cases: compound concentration: 200 uM; treatment time: 3 h
ALG13 = biological target: T1, ALG13 (UniProt Q9NP73)
T1 sequence (whole entry): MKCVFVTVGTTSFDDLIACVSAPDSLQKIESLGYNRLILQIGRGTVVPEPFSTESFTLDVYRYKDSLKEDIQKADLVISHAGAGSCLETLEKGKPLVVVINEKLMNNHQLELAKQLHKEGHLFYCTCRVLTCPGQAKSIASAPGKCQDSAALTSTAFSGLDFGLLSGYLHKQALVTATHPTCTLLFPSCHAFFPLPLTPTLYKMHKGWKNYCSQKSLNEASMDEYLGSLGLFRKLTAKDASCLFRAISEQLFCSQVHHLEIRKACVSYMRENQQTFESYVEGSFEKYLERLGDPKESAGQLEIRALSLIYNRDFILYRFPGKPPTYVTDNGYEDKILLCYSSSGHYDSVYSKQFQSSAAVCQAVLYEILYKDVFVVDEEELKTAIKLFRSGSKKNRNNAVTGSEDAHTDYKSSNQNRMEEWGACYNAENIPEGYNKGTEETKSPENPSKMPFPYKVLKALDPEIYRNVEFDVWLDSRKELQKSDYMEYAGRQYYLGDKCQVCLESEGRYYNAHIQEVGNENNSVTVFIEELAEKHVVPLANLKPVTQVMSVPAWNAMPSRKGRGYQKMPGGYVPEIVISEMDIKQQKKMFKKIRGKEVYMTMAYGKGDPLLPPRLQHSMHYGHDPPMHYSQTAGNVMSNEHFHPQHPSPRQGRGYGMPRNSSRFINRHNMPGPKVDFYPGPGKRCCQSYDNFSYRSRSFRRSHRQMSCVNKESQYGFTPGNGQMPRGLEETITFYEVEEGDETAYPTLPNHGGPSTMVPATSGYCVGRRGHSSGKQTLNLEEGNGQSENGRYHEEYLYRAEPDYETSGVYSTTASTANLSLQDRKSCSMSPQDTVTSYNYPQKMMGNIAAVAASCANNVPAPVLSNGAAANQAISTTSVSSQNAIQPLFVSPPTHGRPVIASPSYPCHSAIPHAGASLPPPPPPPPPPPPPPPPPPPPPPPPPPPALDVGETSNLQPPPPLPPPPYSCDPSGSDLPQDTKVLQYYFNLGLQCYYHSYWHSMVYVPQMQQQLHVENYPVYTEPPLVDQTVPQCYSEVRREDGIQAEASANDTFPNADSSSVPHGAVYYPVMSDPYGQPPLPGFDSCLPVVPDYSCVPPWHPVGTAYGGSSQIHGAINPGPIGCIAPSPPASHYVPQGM
Method in brief: (§1)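 The table lists average log2 ratios of fragment over vehicle, from an unpaired t-test on global-median-normalised Spectronaut label-free quantities. Proteins with ≥2 unique peptides were used. Samples were HEK293T lysate (495 µg) treated in triplicate with fragment at 200 µM or vehicle for 3 h, then with Biotin-Ahx-Ub-VS (0.5 µM final) for 1 h, with labelled DUBs NeutrAvidin-enriched and run by diaPASEF LC-MS/MS.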

ATXN3 = ATXN3 (UniProt P54252)
Method in brief: as §1

BAP1 = biological target: T2, BAP1 (UniProt Q92560)
T2 sequence (whole entry): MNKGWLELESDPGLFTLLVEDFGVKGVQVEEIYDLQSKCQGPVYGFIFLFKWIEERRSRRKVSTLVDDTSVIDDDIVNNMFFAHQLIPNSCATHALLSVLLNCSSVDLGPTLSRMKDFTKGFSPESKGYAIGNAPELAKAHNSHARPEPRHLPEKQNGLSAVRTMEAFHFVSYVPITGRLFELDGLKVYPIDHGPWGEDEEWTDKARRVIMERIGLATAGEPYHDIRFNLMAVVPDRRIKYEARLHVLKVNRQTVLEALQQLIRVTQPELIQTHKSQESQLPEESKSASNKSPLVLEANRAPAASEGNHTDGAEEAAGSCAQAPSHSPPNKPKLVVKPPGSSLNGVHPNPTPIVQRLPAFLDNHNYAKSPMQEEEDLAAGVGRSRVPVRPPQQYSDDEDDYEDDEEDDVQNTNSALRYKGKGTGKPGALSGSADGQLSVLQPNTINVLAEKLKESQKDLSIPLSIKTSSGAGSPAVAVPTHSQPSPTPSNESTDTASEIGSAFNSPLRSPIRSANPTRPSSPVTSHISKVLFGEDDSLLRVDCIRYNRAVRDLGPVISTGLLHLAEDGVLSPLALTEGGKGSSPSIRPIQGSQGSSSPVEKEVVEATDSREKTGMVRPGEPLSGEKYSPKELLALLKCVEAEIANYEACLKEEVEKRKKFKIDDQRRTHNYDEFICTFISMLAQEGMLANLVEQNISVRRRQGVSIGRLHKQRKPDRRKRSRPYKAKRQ
Method in brief: as §1

EIF3F = EIF3F (UniProt O00303)
Method in brief: as §1

EIF3H = EIF3H (UniProt O15372)
Method in brief: as §1

FAM105A = biological target: T3, FAM105A (UniProt Q9NUU6)
T3 sequence (whole entry): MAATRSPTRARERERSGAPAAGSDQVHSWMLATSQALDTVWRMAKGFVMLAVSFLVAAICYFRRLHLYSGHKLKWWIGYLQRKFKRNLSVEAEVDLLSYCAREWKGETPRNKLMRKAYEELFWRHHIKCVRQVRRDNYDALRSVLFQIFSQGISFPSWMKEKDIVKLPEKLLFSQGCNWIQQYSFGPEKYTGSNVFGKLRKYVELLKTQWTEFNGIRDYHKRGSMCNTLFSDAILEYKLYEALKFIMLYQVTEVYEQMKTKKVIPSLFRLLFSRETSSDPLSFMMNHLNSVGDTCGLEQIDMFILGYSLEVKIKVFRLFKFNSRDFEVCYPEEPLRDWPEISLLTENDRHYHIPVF
Method in brief: as §1

OTUB1 = OTUB1 (UniProt Q96FW1)
Method in brief: as §1

OTUD4 = biological target: T4, OTUD4 (UniProt Q01804)
T4 sequence (whole entry): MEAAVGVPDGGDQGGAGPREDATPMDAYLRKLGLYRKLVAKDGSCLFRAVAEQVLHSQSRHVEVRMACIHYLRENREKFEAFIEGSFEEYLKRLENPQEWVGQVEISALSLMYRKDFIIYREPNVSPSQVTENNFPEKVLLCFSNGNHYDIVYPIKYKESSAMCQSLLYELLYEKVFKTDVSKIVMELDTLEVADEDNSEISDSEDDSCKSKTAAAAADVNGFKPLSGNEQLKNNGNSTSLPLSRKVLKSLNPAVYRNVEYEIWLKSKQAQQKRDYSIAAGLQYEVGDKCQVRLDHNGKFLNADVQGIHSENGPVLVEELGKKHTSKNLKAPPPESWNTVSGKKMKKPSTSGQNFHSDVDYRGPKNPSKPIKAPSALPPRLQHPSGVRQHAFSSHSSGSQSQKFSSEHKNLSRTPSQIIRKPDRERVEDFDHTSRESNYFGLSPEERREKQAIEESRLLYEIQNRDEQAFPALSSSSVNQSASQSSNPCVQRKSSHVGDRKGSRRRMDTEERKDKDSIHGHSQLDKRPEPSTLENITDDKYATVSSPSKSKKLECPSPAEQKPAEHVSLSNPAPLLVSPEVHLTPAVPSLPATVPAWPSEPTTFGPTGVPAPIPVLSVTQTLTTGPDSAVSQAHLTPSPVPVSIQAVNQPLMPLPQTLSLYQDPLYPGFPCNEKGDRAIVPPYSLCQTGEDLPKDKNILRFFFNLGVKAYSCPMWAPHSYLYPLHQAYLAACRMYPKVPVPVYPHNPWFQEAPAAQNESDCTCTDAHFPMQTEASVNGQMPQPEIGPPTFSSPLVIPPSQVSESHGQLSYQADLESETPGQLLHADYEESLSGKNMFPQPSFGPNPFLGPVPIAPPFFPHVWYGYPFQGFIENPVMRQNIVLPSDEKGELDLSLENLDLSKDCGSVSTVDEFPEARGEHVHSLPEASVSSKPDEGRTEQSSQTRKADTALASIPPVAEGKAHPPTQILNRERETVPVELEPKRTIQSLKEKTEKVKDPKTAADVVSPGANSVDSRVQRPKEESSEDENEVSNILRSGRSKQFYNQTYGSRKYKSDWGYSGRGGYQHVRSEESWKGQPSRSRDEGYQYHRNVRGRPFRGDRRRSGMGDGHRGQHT
Method in brief: as §1

OTUD5 = biological target: T5, OTUD5 (UniProt Q96G74)
T5 sequence (whole entry): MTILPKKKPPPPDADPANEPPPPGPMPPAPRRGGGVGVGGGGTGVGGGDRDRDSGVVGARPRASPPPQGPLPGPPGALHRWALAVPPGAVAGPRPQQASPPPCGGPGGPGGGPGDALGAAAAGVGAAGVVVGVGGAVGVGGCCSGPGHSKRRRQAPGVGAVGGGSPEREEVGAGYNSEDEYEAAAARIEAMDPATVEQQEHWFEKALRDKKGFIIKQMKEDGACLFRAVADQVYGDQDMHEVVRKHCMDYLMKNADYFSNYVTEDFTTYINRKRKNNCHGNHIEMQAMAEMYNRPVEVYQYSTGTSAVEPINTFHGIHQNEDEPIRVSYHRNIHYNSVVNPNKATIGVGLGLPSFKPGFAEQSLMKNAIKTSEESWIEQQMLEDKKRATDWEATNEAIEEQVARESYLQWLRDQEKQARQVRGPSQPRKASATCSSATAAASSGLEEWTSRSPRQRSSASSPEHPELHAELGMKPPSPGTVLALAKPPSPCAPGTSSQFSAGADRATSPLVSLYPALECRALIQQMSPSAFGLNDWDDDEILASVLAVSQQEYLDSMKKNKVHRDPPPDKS
Method in brief: as §1

Measured: log2 ratio of Biotin-Ahx-Ub-VS probe labelling

Sequence of EIF3F (O00303 whole entry): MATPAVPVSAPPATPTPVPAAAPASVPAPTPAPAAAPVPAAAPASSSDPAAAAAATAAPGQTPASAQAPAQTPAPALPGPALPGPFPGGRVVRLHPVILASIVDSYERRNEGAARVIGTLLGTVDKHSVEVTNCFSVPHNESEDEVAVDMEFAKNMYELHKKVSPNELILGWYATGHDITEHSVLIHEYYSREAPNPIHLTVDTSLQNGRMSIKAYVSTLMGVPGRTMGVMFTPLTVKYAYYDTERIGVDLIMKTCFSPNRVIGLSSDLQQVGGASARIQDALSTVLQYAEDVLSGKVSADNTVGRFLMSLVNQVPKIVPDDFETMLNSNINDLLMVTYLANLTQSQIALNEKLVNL
Sequence of ATXN3 (P54252 whole entry): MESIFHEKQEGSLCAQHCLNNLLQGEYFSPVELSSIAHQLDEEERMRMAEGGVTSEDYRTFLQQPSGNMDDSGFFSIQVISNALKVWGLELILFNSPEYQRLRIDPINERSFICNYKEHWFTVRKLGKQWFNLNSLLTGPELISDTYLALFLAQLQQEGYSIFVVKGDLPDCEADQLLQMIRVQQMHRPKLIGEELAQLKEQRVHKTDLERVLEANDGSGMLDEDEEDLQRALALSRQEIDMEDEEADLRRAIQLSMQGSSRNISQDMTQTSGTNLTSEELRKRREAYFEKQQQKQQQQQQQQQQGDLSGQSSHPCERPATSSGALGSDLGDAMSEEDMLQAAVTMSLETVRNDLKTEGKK
Sequence of OTUB1 (Q96FW1 whole entry): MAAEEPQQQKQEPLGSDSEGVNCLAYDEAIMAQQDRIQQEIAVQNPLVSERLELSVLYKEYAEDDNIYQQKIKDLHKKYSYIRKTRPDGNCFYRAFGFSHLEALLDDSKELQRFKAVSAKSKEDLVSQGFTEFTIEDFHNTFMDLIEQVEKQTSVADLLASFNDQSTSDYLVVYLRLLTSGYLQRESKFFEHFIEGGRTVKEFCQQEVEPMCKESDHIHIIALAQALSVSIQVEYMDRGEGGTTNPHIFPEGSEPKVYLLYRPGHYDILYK
Sequence of EIF3H (O15372 whole entry): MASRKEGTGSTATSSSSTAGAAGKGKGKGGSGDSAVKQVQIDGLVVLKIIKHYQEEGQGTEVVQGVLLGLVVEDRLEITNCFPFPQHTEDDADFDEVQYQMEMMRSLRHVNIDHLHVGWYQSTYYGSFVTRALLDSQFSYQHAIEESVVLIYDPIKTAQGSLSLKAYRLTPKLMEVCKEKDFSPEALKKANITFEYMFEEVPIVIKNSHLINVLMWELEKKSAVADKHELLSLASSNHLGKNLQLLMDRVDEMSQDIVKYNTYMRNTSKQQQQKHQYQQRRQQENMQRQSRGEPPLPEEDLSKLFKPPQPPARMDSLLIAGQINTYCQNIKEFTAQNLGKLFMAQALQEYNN

Cc1cccc(N(CCC#N)C(=O)CCl)c1C
inactive: ALG13 -0.29 | ATXN3 0.0325 | BAP1 -0.645 | EIF3F -0.0896 | EIF3H 0.111 | FAM105A -0.0506 | OTUB1 0.00102 | OTUD5 -0.19
active: OTUD4 -1.76
